CYP2C19 inh: inhibitors of human CYP2C19 | P33261 | CYP2C19 Supersomes, luciferin-H EGE luminescence, 30 min | inhibition, % at 5 µM | 21% of 96,000 active | AID 778;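 active means CYP2C19 inhibition above a set limit at 5 µM in the primary screen, cut at about 50% in these data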;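 further: plate controls were negative control wells for no effect and 2.5 mM tranylcypromine positive control for full effect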
CYP2C19 activ: activators of human cytochrome P450 2C19; P33261; recombinant CYP2C19, luciferin-H EGE luminescence; hits give high values; 0 = fully inhibited enzyme, 1 = untreated enzyme; activation factor at 5 µM; 96,000 tested, under 10 active;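 active means activation factor of at least 2 at 5 µM in the primary screen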;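 further: 0 = wells with 2.5 mM tranylcypromine and 1 = vehicle-only wells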
Cav3 T inh: blocks human Cav3.2 T-type calcium channel. O95180. Cav3.2-expressing cells, Fluo-4 calcium fluorescence FDSS; hits give low values. B-score at 10 µM. 4% of 100,000 active;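 active means single-dose well whose peak fluorescence ratio is a statistical outlier from its plate by either plate-standardised score or position-corrected B-score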
CYP2C9 act: CYP2C9 (human) activation; recombinant CYP2C9, luciferin-H conversion, luminescence; hits give high values; factor 1 = untreated enzyme, 0 = blocked; P11712; AID 1024; 1.4% of 96,000 active; activation factor at 5 µM;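 active means activation factor of 2 or more for CYP2C9 at a 5 µM dose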;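 further: 0 = sulfaphenazole-blocked wells and 1 = vehicle-only wells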
CYP2C9 inh: blocks human cytochrome P450 2C9; P11712; CYP2C9 Supersomes, luciferin-H conversion, luminescence; inhibition, % at 5 µM; 20% of 96,000 active; AID 777;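 active means blocking of liver enzyme CYP2C9 beyond about 50% at 5 µM, limit read from the data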
Active calls of the source: *; nt = no result given. Only some compounds are listed: those with a hit (about 27% of all), similar ones and a draw of the others.

SMILES	CYP2C19 inh	CYP2C19 activ	Cav3 T inh	CYP2C9 act	CYP2C9 inh
Cc1ccc(N(CC(=O)Nc2ccc3c(c2)OCCO3)S(=O)(=O)c2c(C)n[nH]c2C)cc1	62*	0.4	-0.35	0.3	74*
COc1ccc(NC(=O)CSC2CCCCC2)cc1	98*	0	-0.044	0.5	51*
CCOC(=O)C1=C(C)OC(N)=C(C#N)C1c1cc(OC)c2c(c1)OCO2 (stereo not given)	84*	0.2	-0.21	0.3	66*
CCCCSc1nc2c(cc1C#N)CCC2	58*	0.4	-1.4	0.5	49
COc1cc(-c2nnc(SCC3(c4ccccc4)OCCO3)o2)cc(OC)c1OC	76*	0.2	-1.3	1.6	-65
COc1ccccc1N1CCN(C(c2cc3cc(C)ccc3[nH]c2=O)c2nnnn2C2CCCC2)CC1 (stereo not given)	24	0.8	-1.3	1.2	-18
COc1cc2c(C(=O)N3CCN(c4cccc(Cl)c4)CC3)cn(C)c(=O)c2cc1OC	21	0.8	0.36	0.6	42
O=C1c2ccccc2C(=O)N1CCc1nc(-c2ccc(Cl)cc2)no1	22	0.8	0.82	0.7	29
Cc1[nH]c2ccc(-c3nnc(SCC(=O)NCc4ccco4)n3Cc3ccccc3)cc2c1C	32	0.7	-4.1	0.3	66*
Nc1cc(C(=O)c2cccs2)ccc1Cl	87*	0.1	-0.014	0.6	41
COC(=O)c1cc(=O)n(Cc2cccs2)c(=Nc2ccc(F)cc2)s1	nt	nt	-1.8	nt	nt
COc1ccc(CC(=O)Nc2ccc(OC)c(NC(=O)c3ccco3)c2)cc1	11	0.9	0.91	0.8	17
CC(C)(C)C1CCc2c(sc(NC(=O)C3CCCO3)c2C(N)=O)C1 (stereo not given)	-8	1.1	0.68	0.9	10
COc1ccc(Nc2ncc3c(n2)CC(c2ccc(OC)cc2)CC3=O)cc1 (stereo not given)	6	0.9	0.046	0.7	27
CCCCN(CCCC)CCNC(=O)CNC(=O)c1cccs1	8	0.9	0.053	0.8	18
COc1ccc(CCNC(=O)CSc2nnc(Cc3csc(N)n3)n2C)cc1OC	-13	1.1	-0.59	0.5	51*
CCCn1nc2cc(C(=O)NCCCCc3ccccc3)ccc2c1OCC	41	0.6	-3.1	0.6	36
COc1ccc(CCNC(=O)COc2ccc(S(=O)(=O)NC3CCCCC3)cc2Cl)cc1	64*	0.4	-2.9	0.1	85*
O=C(CC(C(=O)N1CCc2ccccc21)n1ccnc1)NCC1CCCO1 (stereo not given)	35	0.6	0.0069	0.3	65*
CN1CCCC(n2nc(Cc3ccc(Cl)cc3)c3ccccc3c2=O)CC1 (stereo not given)	nt	nt	-0.73	nt	nt
Cc1[nH]n(-c2cccc(Cl)c2)c(=O)c1-c1ccccc1	5	0.9	-0.064	0.8	23
O=C(c1ccccc1)N1CCC(c2nc3c(nnn3Cc3ccccc3Cl)c(=O)[nH]2)CC1	40	0.6	-0.49	0.4	63*
COc1ccc(S(=O)(=O)N2CCN(Cc3ccc4c(c3)OCO4)CC2)c2ccccc12	89*	0.1	-0.87	0.3	74*
Cc1cc(C)n2nc[n+](C)c2n1	2	1	0.13	0.8	20
C[C@@H]1NC(=O)c2cc([N+](=O)[O-])cc(I)c2OCC[C@@H](C(=O)NC(CC(=O)O)C(N)=O)NC(=O)[C@H](CC(N)=O)NC1=O (stereo not given in full)	nt	nt	-0.39	nt	nt
SMILES	CYP2C19 inh	CYP2C19 activ	Cav3 T inh	CYP2C9 act	CYP2C9 inh
Cc1cc(NC(=O)Cn2cnc3sc(C)c(-c4ccccc4)c3c2=O)no1	nt	nt	-2.2	nt	nt
Cc1ccc(S(=O)(=O)Cc2ccc(C(=O)N3CCN(c4ccc(F)cc4)CC3)o2)cc1	37	0.6	-1.8	0.3	74*
COc1ccc(C(=O)Nn2c(SCC(=O)N3CCC(C)CC3)nc3ccccc3c2=O)cc1	39	0.6	-2.9	0.1	86*
CCOc1ccc(CCNC(=O)c2cc3ccccn3n2)cc1OCC	29	0.7	1.8	0.8	16
CCn1c2ccccc2c2cc(NC(C)=O)ccc21	98*	0	-0.014	0.7	30
O=C(O)C1C2C=CC(C2)C1C(=O)Nc1nccs1 (stereo not given)	12	0.9	0.2	1	4
COC(=O)C1=C(C)NC(=O)/C1=C\c1cc(C)n(-c2cc(C)cc(C)c2)c1C	82*	0.2	-1.7	0.1	92*
O=C(c1ccc(CNc2c(NC3CCCCC3)c(=O)c2=O)cc1)N1CCc2ccccc21	5	0.9	nt	0.8	19
CCOC(=O)c1c(C=O)c(C)n(Cc2ccc(C)cc2)c1C	76*	0.2	-6.1*	0	96*
CCCCCCCOC(=O)C1=C(C)Nc2ncnn2C1c1cccs1 (stereo not given)	74*	0.3	-0.64	0.4	64*
COC(=O)C1C(O)=CC(=O)CC1C (stereo not given)	nt	nt	0.026	nt	nt
COc1cccc(Nc2nc(-c3cccc(N4C(=O)c5ccccc5C4=O)c3)cs2)c1	26	0.7	-0.55	0.4	62*

Bioassay records (PubChem BioAssay)
